Screening data: PubChem BioAssay, The Scripps Research Institute Molecular Screening Center
NOD2-RIPK2 inh = NOD2-RIPK2 binding disruptors in cells, primary screen, fluorescence, CHO cells, BLA complementation; CCF4 ratio; inhibition, % at 4.98 µM; actives 0.38% (n = 360,000); AID 624267, 2012; in the data active = inhibition above about 21%;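 note: 0% = vehicle only and 100% = reference blocker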
TLR4-MyD88 BLA = inhibitors of TLR4-MyD88 association in cells, primary screen, cell-based, HeLa CL3-4, BLA complementation, FRET ratio; HeLa CL3-4 TLR4/MyD88 BLA complementation; actives 0.18% (n = 200,000); inhibition, % at 8.4 µM; in the data active = inhibition above about 25%;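 note: 0% = vehicle and 100% = reference inhibitor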
TLR9-MyD88 inh = inhibitors of TLR9-MyD88 association in cells, primary screen, cell-based, CHO, BLA complementation, fluorescence; inhibition, % at 4.98 µM; CCF4 FRET ratio; actives 0.21% (n = 340,000); Toll-like receptor 9 (Homo sapiens) + Myeloid differentiation primary response protein …; AID 504734, 2011;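 active = inhibition above the mean over all tested compounds plus 3 SD, cut at about 21% in these data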;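 note: 0% = DMSO only wells and 100% = clavulanate BLA inhibitor control wells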
ABHD5-PLIN5 inh = ABHD5-PLIN5 interaction inhibitors, primary screen, cell lysate, split luciferase complementation, luminescence; Split G. princeps luciferase complementation, 4 h; inhibition, % at 4 µM; actives 0.78% (n = 360,000); Perilipin-5 (Homo sapiens) + 1-acylglycerol-3-phosphate O-acyltransferase ABHD5 (Homo …;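 active = inhibition above the mean inhibition across every tested compound plus 3 SD, cut at about 22% in these data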;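 note: 0% = DMSO only wells and the 100% control is not disclosed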
TLR9-MyD88 conf = TLR9-MyD88 association inhibitors, retest, confirmation, cell-based, CHO, BLA complementation, fluorescence, triplicate. shares compounds with TLR9-MyD88 inh. CCF4 FRET ratio. inhibition, % at 4.98 µM. actives 51% (n = 680). AID 540250, 2011;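 active = mean inhibition across three repeats above about 21% taken from the earlier screen, limit read from the data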;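 note: blue over green emission ratio reports constitutive TLR9 MyD88 association via BLA complementation; 0% = DMSO vehicle wells and 100% = clavulanate BLA inhibitor wells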
BLA counter-1 = beta-lactamase reporter inhibitors in CHO cells, artefact control for TLR9-MyD88 binding inhibitor project, cell-based, fluorescence; AID 540251, 2011; inhibition, % at 4.98 µM; actives 7% (n = 680); CHO-BLA cells, CCF4 FRET ratio, BLA reporter; shares compounds with TLR9-MyD88 inh;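 active = mean inhibition above a 50% cutoff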;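 note: counterscreen of TLR9-MyD88 hits on CMV-driven BLA in CHO-K1 cells; 0% = DMSO alone and 100% = clavulanate blocking BLA; higher means less blue over green ratio so more BLA blockade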
TLR9 CHO cytotox = CHO cell viability loss – luminescence, single concentration, cytotoxicity control for TLR9-MyD88 binding inhibitor project. inhibition, % at 4.98 µM. TLR9-MyD88 CHO cells cytotoxicity. shares compounds with TLR9-MyD88 inh. actives 39% (n = 680); in the data active = inhibition above about 11%
ABHD5-PLIN5 conf = ABHD5-PLIN5 interaction inhibitors, confirmation, biochemical, luminescence. shares compounds with ABHD5-PLIN5 inh. inhibition, % at 4 µM. actives 67% (n = 2,200). AID 651612, 2012; in the data active = inhibition above about 23%;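 note: 0% = DMSO vehicle wells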
HNF4 counter = HNF4 dimerization inhibitors, counter-screen for ABHD5-PLIN5 interaction inhibitor project, biochemical, split-luciferase complementation, luminescence. AID 651674, 2012. shares compounds with ABHD5-PLIN5 inh. actives 77% (n = 2,200). inhibition, % at 4 µM;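 active = mean inhibition across replicate wells exceeding the computed hit threshold, cut at about 13% in these data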;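 note: light from luciferase halves that rejoin when HNF4 fusion proteins dimerize; 0% = DMSO only wells and the 100% control is not given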
NOD2 RIPK2 conf = NOD2-RIPK2 binding disruptors, retest, confirmation, fluorescence, CHO cells, BLA complementation, triplicate | inhibition, % at 4.98 µM | shares compounds with NOD2-RIPK2 inh | actives 70% (n = 1,200) | CCF4 FRET;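 active = mean inhibition across replicates above a set limit taken from the earlier primary screen, cut at about 21% in these data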;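 note: 0% = DMSO-only wells and the high end = clavulanate BLA-blocked wells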
BLA counter-2 = counter-screen for NOD2-RIPK2 interaction inhibitors: BLA reporter; shares compounds with NOD2-RIPK2 inh; CHO BLA reporter, CCF4 FRET ratio, counterscreen; inhibition, % at 4.98 µM; actives 57% (n = 1,200);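 active = mean inhibition above the low-control mean inhibition plus three low-control SD, cut at about 11% in these data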;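 note: 0% = DMSO only wells and 100% = clavulanate high control wells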
* marks the source's active call; other numbers are inactive results; · = not tested or not shown; ! = a repeat was not active. Most compounds without a hit are left out; they make up all but 1.2% or so of the library.

SMILES | NOD2-RIPK2 inh | TLR4-MyD88 BLA | TLR9-MyD88 inh | ABHD5-PLIN5 inh | TLR9-MyD88 conf | BLA counter-1 | TLR9 CHO cytotox | NOD2 RIPK2 conf | BLA counter-2 | others
CC(C)(C)NC(=O)C(c1ccccc1F)n1c(=O)c(-c2ccccc2)nc2ccccc21 (stereo not drawn) | 12 | · | · | 3 | · | · | · | · | ·
COc1ccc(C(=O)/C=C/c2ccc(N(C)C)cc2)c(OC)c1 | 59* | · | 36* | 1 | 29* | 31 | 0 | 62* | 66*
O=C(Nc1nc2ccccc2n1Cc1ccc(Cl)cc1)c1ccco1 | -16 | 6 | 0 | 5 | · | · | · | · | ·
Cc1cc(S(=O)(=O)NC(C)c2nnc3ccccn23)ccc1Br (stereo not drawn) | 4 | · | 1 | 3 | · | · | · | · | ·
O=C(NC1CC1)c1cccc2c1C(=O)c1ccc(N3CCC(Cc4ccccc4)CC3)cc1S2(=O)=O | 34* | · | 32* | -5 | 21 | 25 | 2 | 45* | 50*
Cc1ccc(NC(=O)CN(C)C(=O)Nc2ccc(C)cc2)cc1 | -9 | · | -10 | 1 | · | · | · | · | ·
COc1cc(-c2cc(NC(C)=O)c3ncc(-c4ccc(C(C)=O)cc4)n3c2)cc(OC)c1OC | -11 | · | · | 6 | · | · | · | · | ·
CN(C)c1ccc(/C=C/c2nc3ccccc3c(=O)n2CCO)cc1 | 35* | · | 45* | -5 | 3 | 5 | 6 | 20 | 28*
COc1ccc(/C=C/c2nc3cc(-c4ccccc4)ccc3o2)cc1O | 23* | -6 | 21* | 0 | 5 | 9 | 11* | 20 | 27*
Cc1ccc(C(=O)Sc2cccccc2=O)cc1 | 35* | · | 30* | -3 | 21* | 11 | 99* | 48* | 16*
Nc1ccc2c3c(cccc13)-c1ccccc1-2 | 67* | · | 62* | -15 | 58* | 54* | 2 | 74* | 81*
O=C(c1nnsc1S(=O)c1ccc(Cl)cc1)N1CCOCC1 (stereo not drawn) | 52* | 6 | 28* | 73* | 31* | 1 | 101* | 68* | 21*
Cc1ccccc1NC(=O)/C=C/c1ccc([N+](=O)[O-])s1 | 39* | 19 | 27* | 29* | 28* | 22 | 96* | 37* | 41*
CCC(=O)OCCNc1cc(Sc2nc3ccccc3s2)c2nonc2c1[N+](=O)[O-] | 49* | 10 | 39* | 21 | 61* | 13 | 98* | 75* | 14*
Cn1c(=O)c([N+](=O)[O-])c(Cl)c2ccccc21 | 86* | 9 | 47* | 34* | 62* | 7 | 97* | 93* | 27*
CC(=NNC(=S)N1CCN(c2ccccn2)CC1)c1nccs1 | 24* | · | 37* | 3 | 28* | 18 | 97* | 42* | 18*
COc1ccc(OC)c(NC(=O)c2nc(S(=O)(=O)Cc3ccccc3)ncc2Cl)c1 | 94* | · | 57* | 50* | 53* | 44 | 99* | 102* | 49* | ABHD5-PLIN5 conf=93*;HNF4 counter=87*
CC1CN(S(=O)(=O)c2ccc(C(=O)N(C)C3CCCCC3)cc2)CC(C)O1 (stereo not drawn) | -2 | · | -4 | 0 | · | · | · | · | ·
C[C@@H]1CC=C[C@H]2[C@H]1C(=O)N(Cc1ccccc1)[C@H]2c1ccoc1 | 2 | · | 4 | 0 | · | · | · | · | ·
Nc1c(C(=O)N2CCCC2)sc2nc(-c3ccccc3)ccc12 | 34* | · | 30* | -5 | 32* | 30 | 5 | 52* | 61*
Nc1c(C(=O)c2ccccc2)sc2nsc(SCCN3CCCC3)c12 | 29* | · | 28* | 1 | 21* | 18 | 9 | 44* | 47*
COc1ccccc1N(CC(O)CN1CCCCC1)S(=O)(=O)c1ccc(C)cc1 (stereo not drawn) | 4 | · | 1 | -3 | · | · | · | · | ·
CC1=Nc2ccc(C)cc2/C1=C/c1c(N)n2oc(C)cc2nc1=O | 55* | -8 | 21*! | 9 | 15 | 19 | 4 | 42* | 29*
Clc1ccccc1/C=N/NC1=Nc2cccc3cccc1c23 | 36* | 14 | 31* | 14 | 13 | 12 | 11* | 30* | 29*
CC(C)(C)n1nnnc1C(c1cc2ccccc2o1)N(CCC#N)Cc1ccccc1 (stereo not drawn) | -4 | · | · | 6 | · | · | · | · | ·
SMILES | NOD2-RIPK2 inh | TLR4-MyD88 BLA | TLR9-MyD88 inh | ABHD5-PLIN5 inh | TLR9-MyD88 conf | BLA counter-1 | TLR9 CHO cytotox | NOD2 RIPK2 conf | BLA counter-2 | others
COc1cc2c3c(c1)C(C)=CC(C)(C)N3C(=O)C2=O | 12 | 1 | 0 | 3 | · | · | · | · | ·
COc1ccc2oc(=O)c(-c3csc(Nc4cccc(O)c4)n3)cc2c1 | 31* | 15 | 36* | -2 | 19 | 18 | -3 | 28* | 47*
C=CCC1(O)C(=O)Nc2ccccc21 (stereo not drawn) | -10 | 8 | -2 | 6 | · | · | · | · | ·
O=C(c1nc2n(n1)C(c1ccc(Cl)cc1)C=C(c1ccccc1)N2)N1CCOCC1 (stereo not drawn) | 48* | 22 | 42* | 6 | 12 | 12 | 1 | 27* | 21*
COC(=O)CSc1nnc(C)c(=O)[nH]1 | -3 | -5 | 6 | 0 | · | · | · | · | ·
CN1CCN(c2nc3ccccn3c(=O)c2C=C(C#N)C#N)CC1 | -11 | · | 20 | 3 | · | · | · | · | ·
O=C(Nc1ccc(F)cc1)c1nc(S(=O)(=O)Cc2ccccc2)ncc1Cl | 93* | · | 36* | 60* | 48* | 36 | 99* | 90* | 43* | ABHD5-PLIN5 conf=90*;HNF4 counter=97*
COc1ccccc1N1C(=O)C2C(C(=O)c3ccccc3)=NN(c3ccccc3)C2C1=O (stereo not drawn) | 52* | · | 47* | 0 | 26* | 25 | 2 | 59* | 64*
COc1cc(Cl)c(C)cc1NC(=O)CSC1=NCCS1 | -9 | · | -2 | -7 | · | · | · | · | ·
COc1cc(C(=O)c2ccccc2)c(OC)cc1C(=O)Nc1ccc(O)cc1 | -3 | 12 | 7 | -5 | · | · | · | · | ·
O=C(N=Nc1c(O)n(Cc2ccccc2)c2ccccc12)c1ccc(O)cc1 | -8 | 1 | -1 | 3 | · | · | · | · | ·
